ATXN viability: cell viability loss in ATXN counter-screen | S2 cells (HEK-293 line with an ATXN2-luciferase reporter) viability, CellTiter-Fluor protease fluorescence, 24 h | Potency, µM (doses to about 56.7 µM), most hits filed as cytotoxic | hit rate 0.49% among 400,000 | AID 651635; further: nearly all actives have a fitted effect of over 40% in size
ATXN2 expr inh: ATXN2 expression inhibition; HEK-293 ATXN2-luciferase reporter, luminescence, 24 h; Potency, µM (titrated, usually from 57 µM), most hits filed as inhibitors; hit rate 0.72% among 360,000; further: nearly all actives have a fitted effect of over 55% in size
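qHTS (up to 57 uM final) was run with 24 h compound exposure of reporter cells at 37 °C. Each well was multiplexed: SteadyGlo luminescence measured ATXN2-luciferase expression after a fluorogenic Gly-Phe-AFC viability readout (25 uM final).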
HepG2 tox: counter-screen for TGF-b inhibitors: cytotoxicity in HepG2 cells. HepG2 CAGA-GFP viability, ATP luminescence, 18 h. Potency, µM (highest dose often 46.1 µM), hits mostly cytotoxic. hit rate 0.76% among 410,000. AID 588856
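CellTiter-Glo luminescence gave cytotoxicity after 18 hours at 37 degrees C. The cells were HepG2 CAGA-GFP in 1% FBS DMEM, stimulated with 500 pg/mL TGF-beta after compound addition. %Activity was normalised to no-cell wells (complete cell-killing) and DMSO (no toxicity), and curves were fitted and classified.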
TGFb inhibitor: inhibitors of TGF-b signaling; HepG2 CAGA-GFP TGF-b/SMAD3 reporter, GFP fluorescence, 18 h; TGF-beta stimulated, 500 pg/mL final; AID 588855; Potency, µM (series often up to 46.1 µM), most hits filed as inhibitors; hit rate 1.2% among 410,000; further: nearly all actives have a fitted effect of over 65% in size
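Cell-based qHTS in HEPG2 carrying a CAGA-GFP Smad reporter; compounds added before 500 pg/mL final TGF-beta, 18 h incubation at 37 degrees C, GFP fluorescence quantified per cell by imaging cytometry.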
Each line names hits and unclear results; the compound was inactive in the other large screens; ! = repeats disagree. A selection: hits, their analogues and other compounds. The true share with any hit is near 2.3%. The call rests on the fitted dose curve; in most records, active means well fitted curve in the direction sought with a large enough effect; inconclusive means small, poorly fitted or top-dose-only effect, or another doubt; inactive means no such curve, though single readings can be large; an effect the other way counts as inactive or inconclusive.

CC[C@@H]1CC=C[C@H]2[C@H]1C(=O)N(Cc1ccccc1)[C@H]2c1ccoc1	ATXN2 expr inh inconclusive, TGFb inhibitor 13µM (no result: ATXN viability)
Cc1cc(C)cc(C(=O)C[n+]2cccc(Br)c2)c1	none (no result: ATXN viability, ATXN2 expr inh)
CCOC(=O)c1ccc(CNc2ncnc3nc[nH]c23)cc1	TGFb inhibitor inconclusive (no result: ATXN viability, ATXN2 expr inh)
C/C(=C(/OCCOc1ccc(Cl)cc1)c1ccc(Cl)cc1Cl)n1ccnc1	none (no result: HepG2 tox, TGFb inhibitor)
CCCCCOc1ccc(/C(C)=N/NC2=NCCN2)cc1	ATXN2 expr inh inconclusive, TGFb inhibitor inconclusive
O=C(Oc1cncc(Cl)c1)c1ccco1	none
Clc1cccc(Cc2c(-c3cccc(Cl)c3)nc3ccc(Br)cn23)c1	ATXN viability inconclusive, TGFb inhibitor 14µM
O=C1c2ccccc2C(=O)C12OC2c1ccc(Cl)cc1Cl (centres undefined)	ATXN viability inconclusive, ATXN2 expr inh inconclusive, HepG2 tox 20µM, TGFb inhibitor inconclusive
CO[C@H]1[C@H](NC(=O)c2ccncc2)c2ccccc2C12CCN(C(=O)c1ccoc1)CC2	none (no result: ATXN2 expr inh, HepG2 tox, TGFb inhibitor)
CCOc1ccc(C2c3c(-c4cc(C)ccc4O)n[nH]c3C(=O)N2Cc2cccnc2)cc1OCC (centres undefined)	none
COc1ccc(NC(=O)C2CC(=O)N/C(=N/N=C/c3ccccc3)S2)cc1 (centres undefined)	none
Cc1ccc(C)c(Nc2nn3c(=O)c4ccc(C(=O)NCc5cccs5)cc4nc3s2)c1	HepG2 tox 6.3µM, TGFb inhibitor 5µM (no result: ATXN viability, ATXN2 expr inh)
COc1ccc(C(N)c2csc(Nc3nncc4ccccc34)n2)cc1 (centres undefined)	ATXN viability inconclusive, TGFb inhibitor 13µM
COC(=O)c1ccc(-c2cc3onc(-c4ccccc4)c3c(=O)n2C)cc1	none
FC(F)(F)c1cnc(NNC(=S)Nc2ccc(Cl)cc2)c(Cl)c1	ATXN viability inconclusive, ATXN2 expr inh inconclusive, TGFb inhibitor 2.8µM
O=c1cc(N2CCOCC2)oc2c(-c3cccc4c3sc3ccccc34)cccc12	none (no result: ATXN viability, HepG2 tox, TGFb inhibitor)
C[C@@H](NCCCn1cnc2c(OCc3ccccc3)ncnc21)c1cccc2ccccc12	ATXN viability inconclusive, ATXN2 expr inh inconclusive, HepG2 tox 14µM, TGFb inhibitor inconclusive
CN1CCN(Cc2nc3ccccc3c(=O)n2Cc2nc(-c3ccc4ccccc4c3)cs2)CC1	ATXN2 expr inh inconclusive, HepG2 tox 16µM!, TGFb inhibitor inconclusive (no result: ATXN viability)
CCCCCCOc1ccc(/C(C)=N/NC2=NCCN2)cc1	ATXN viability inconclusive, HepG2 tox 14µM, TGFb inhibitor inconclusive (no result: ATXN2 expr inh)
O/N=C(/CI)c1ccc2ccccc2c1	none (no result: ATXN viability, ATXN2 expr inh)
CCC/C(=C1/c2ccccc2C(=O)N1c1ccccc1)c1ccc2[nH]ccc2c1	ATXN viability inconclusive, TGFb inhibitor 11.2µM
CCCCCCSc1cc(-c2nc3ccc(Cl)cn3c2NCCCC)ccc1OC	none
O=C(/C=C\c1ccccc1OC(=O)c1ccccc1F)c1cc2ccccc2o1	TGFb inhibitor 14µM
CC(C)c1c(C(=O)N(C)CC2CCCN(C)C2)cnn1-c1nccc(-c2cccs2)n1 (centres undefined)	none (no result: ATXN2 expr inh, HepG2 tox, TGFb inhibitor)
C/C=C1\COC(C(=O)NCCN2CCCC2)(C(F)(F)F)C=C1C=C1CCCCC1 (centres undefined)	ATXN viability inconclusive, ATXN2 expr inh inconclusive, TGFb inhibitor inconclusive
CC1CCC(C(C)C)C(OC(=O)C[n+]2cc(-c3ccc(Cl)cc3)n3c2CCC3)C1 (centres undefined)	ATXN2 expr inh inconclusive, TGFb inhibitor 11µM
CN(C)S(=O)(=O)c1cccc(C(=O)Nc2ccccc2[N+](=O)[O-])c1	TGFb inhibitor inconclusive
Cc1ccc(C(=O)NC(=S)N2CCN(C)CC2)cc1	HepG2 tox 10µM
CCN(CC)CC(C)CNC(=O)c1cc(-c2ccc(Br)s2)nc2ccccc12 (centres undefined)	ATXN2 expr inh 28µM, TGFb inhibitor inconclusive (no result: ATXN viability)
COc1ccccc1/C=C/c1ccnc2ccccc12	none (no result: ATXN viability, ATXN2 expr inh)
CCOC(=O)Cn1cc(/C=C/[N+](=O)[O-])c2ccccc21	TGFb inhibitor 16µM (no result: ATXN viability, ATXN2 expr inh)
N#Cc1nc(-c2ccc(OCc3ccc(Cl)cc3)cc2)oc1N1CCCCCC1	none (no result: ATXN viability, ATXN2 expr inh)
CN(C)c1ccc(/C=C2\C=Cc3ccccc32)cc1F	none (no result: ATXN viability, ATXN2 expr inh)
FC(F)Oc1ccc(NC(=S)Nn2cnnc2)cc1	ATXN2 expr inh inconclusive, TGFb inhibitor 16µM
C[N+]1(CC(=O)c2ccc(-c3ccccc3)cc2)CCOCC1	none (no result: ATXN viability, ATXN2 expr inh)
COCCCn1c(=O)c2sccc2n(Cc2ccccc2)c1=O	none
COc1ccccc1N1CCN(c2nc(C)nc3c2oc2ccccc23)CC1	ATXN viability inconclusive, ATXN2 expr inh 35µM, TGFb inhibitor inconclusive
CCCCNc1c(-c2ccc(OC)c(SC(C)CC)c2)nc2ccc(C)cn12 (centres undefined)	ATXN viability 11µM, ATXN2 expr inh 13µM!, HepG2 tox 14µM, TGFb inhibitor 13µM
COc1ccc(C2Nc3ccccc3C(=O)N2c2ccc(Cl)cc2)cc1COc1ccc(NC(C)=O)cc1 (centres undefined)	none (no result: ATXN viability, ATXN2 expr inh)
NC(Cc1ccccc1)c1csc(Nc2nccc(C(F)(F)F)n2)n1 (centres undefined)	ATXN2 expr inh inconclusive, HepG2 tox 16µM, TGFb inhibitor 16µM
OC(CNCCc1ccc(C(F)(F)F)cc1)COC(c1ccccc1)c1ccccc1 (centres undefined)	ATXN viability inconclusive, ATXN2 expr inh 28µM, TGFb inhibitor inconclusive
Cc1nc(C(C)NC2CCN(c3cccc(NC(=O)c4ccncc4)c3)CC2)cs1 (centres undefined)	none (no result: ATXN2 expr inh, HepG2 tox, TGFb inhibitor)
COc1cccc(-c2cc3nc(-c4ccccc4)cc(N4CCCC(O)C4)n3n2)c1 (centres undefined)	TGFb inhibitor 13µM (no result: ATXN2 expr inh)
CCOc1ccc(C(=O)CCC(=O)N2CCN(c3ccccc3O)CC2)cc1	HepG2 tox 2.5µM
Cc1c(N/N=C(\C#N)C(=O)c2ccccc2)c(=O)n(-c2ccccc2)n1C	ATXN viability inconclusive, ATXN2 expr inh 14µM
O=C(CCCCCCC(=O)Nc1ccc([C@H]2O[C@@H](CSc3nc(-c4ccccc4)c(-c4ccccc4)o3)C[C@@H](c3ccc(CO)cc3)O2)cc1)NO	none (no result: ATXN viability, HepG2 tox, TGFb inhibitor)
Cc1cc(C(=O)NCc2nc(-c3cccc(NC(=O)c4ccccc4)c3)oc2C)nc(C)n1	none (no result: ATXN2 expr inh, HepG2 tox, TGFb inhibitor)
CCCCCNc1nc(N2CCCC2)c2c(c1C#N)CCN(C)C2	ATXN viability inconclusive, HepG2 tox 22.4µM, TGFb inhibitor inconclusive
CC(C)(c1ccccc1)c1ccc(OCCCN2CCNCC2)cc1	ATXN viability inconclusive, HepG2 tox 22.4µM
Nc1nc(NCc2ccc(Cl)cc2)c2[nH]cnc2n1	none (no result: ATXN viability, ATXN2 expr inh)
CCOC(=O)c1ccc(N2C(=O)c3[nH]nc(-c4ccc(C)cc4)c3C2c2ccc(O)c(OCC)c2)cc1 (centres undefined)	ATXN viability inconclusive, ATXN2 expr inh inconclusive, TGFb inhibitor inconclusive
COc1ccc(Nc2c3c(nc4c(-c5ccccc5)c(C)nn24)CCC3)cc1	none
N#Cc1nc(-c2ccc(OCc3ccc(Cl)cc3)cc2)oc1N1CCCC1	none (no result: ATXN viability, ATXN2 expr inh)
Cc1ccc(-c2csc(NC(=O)C3CC(=O)N(c4ccc5c(c4)OCCO5)C3)n2)o1 (centres undefined)	TGFb inhibitor inconclusive (no result: ATXN viability, ATXN2 expr inh)
CC(C)CN1CCN(C(=O)COC(=O)c2ccc(S(C)(=O)=O)c([N+](=O)[O-])c2)CC1	ATXN viability 32µM, HepG2 tox 4.5µM, TGFb inhibitor 4.5µM
COc1ccccc1Cc1c(-c2ccco2)nc2ccc(Br)cn12	ATXN viability inconclusive, TGFb inhibitor inconclusive
